Results filed as inconclusive are left out. Active and inactive are the calls of the source. Unless noted, calls come from the whole dose curve; as a rule, active = well fitted curve in the direction sought with a large enough effect; inconclusive = small, poorly fitted or top-dose-only effect, or another doubt; inactive = no such curve, though single readings can be large; an effect the other way counts as inactive or inconclusive.
How the values were obtained:
[1] = test system: Zika virus NS2B-NS3 protease (unlinked complex); experiment: Primary screen GU Rhodamine qHTS for Zika virus inhibitors: Unlinked NS2B-NS3 protease assay (AID 1347159); note: % is set by controls: 0 for no effect and ±100 for the full control effect; nearly all actives have a fitted effect of over 60% in size
How it was run: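 Buffer 10 mM Tris-HCl pH 8.0, 0.01% Tween 20. Unlinked protease 25 nM; compound preincubation 15 min, RT, protected from light. Substrate Rhod110, 1.5 microM; ~15% conversion in 15 min.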

[2] = Primary qHTS for inhibitors of nuclear receptor binding SET domain protein 2 (NSD2) in an RCH-ACV wild type WT cells (2C) (AID 1645877); note: nearly all actives have a fitted effect of over 70% in size; note: potency is the fitted concentration of half-maximal effect
[3] = Primary fluorescence-based thiol-reactive (MSTI) qHTS assay for identification of artifact compounds. (AID 1845221);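 note: thiol-reactive compounds lower the probe fluorescence signal; nearly all actives have a fitted effect of over 65% in size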
How it was run: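 One-hour, room-temperature, dark incubation of compound with 4 uM MSTI in PBS (pH 7.4, 2% DMSO) precedes a fluorescence read at 525 nm excitation, 598 nm emission; Hill-equation fitting yields concentration-response values.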

[4] = Primary redox qHTS assay for identification of artifact compounds. (AID 1845223);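 note: 0% = DMSO and 100% = reference compound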
How it was run: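 Redox-cycling detection via DTT (250 uM final) oxidation coupled to Amplex Red (25 uM)/HRP (250 mU/mL) in HBSS. 15 min preincubation plus 30 min after DTT, room temperature. Ex/Em 525/598 nm; 4-parameter Hill fit against DMSO and 10 uM DA3003.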

HaCat = experiment: Cytotoxic Profiling of Annotated Libraries Using Quantitative High-Throughput Screening (AID 1296008); settings: Five cell lines viability, CellTiter-Glo ATP luminescence, 48-72 h; max response: stronger effect = lower value; note: nearly all actives have a fitted effect of over 60% in size; note: potency is the fitted concentration of half-maximal effect; for max response: % is set by controls: 0 for no effect and ±100 for the full control effect
How it was run: (§1)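 Compounds were pin-transferred onto cells and incubated 48 or 72 hr at 37 degree Celsius, 95% humidity. CellTiter-Glo was added, plates sat 10 min at room temperature, then ATP-coupled luminescence was imaged as the viability read-out.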

NIH3T3 = experiment: as above; settings: Five cell lines viability, CellTiter-Glo ATP luminescence, 48-72 h; max response: stronger effect = lower value
How it was run: as §1

C33A = experiment: Primary qHTS to identify gynecologic anti-cancer compounds using libraries of approved drugs and bioactive compounds (AID 1345084); settings: Gynecologic cancer cell panel viability, ATPlite luminescence, 48 h; series mostly up to 57.5 µM; note: nearly all actives have a fitted effect of over 55% in size; note: potency is the fitted concentration of half-maximal effect; for activity change, negative = cytotoxicity: % is set by controls: 0 for no effect and ±100 for the full control effect
How it was run: (§2)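 In this quantitative HTS, cell killing is estimated from loss of ATP-dependent luciferase light. Cells see five compound concentrations over a 48 h exposure.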

CAOV3 = experiment: as above; settings: Gynecologic cancer cell panel viability, ATPlite luminescence, 48 h; series mostly up to 57.5 µM
How it was run: as §2

CASKI = experiment: as above; settings: Gynecologic cancer cell panel viability, ATPlite luminescence, 48 h; series mostly up to 57.5 µM
How it was run: as §2

SKOV3 = experiment: as above; settings: Gynecologic cancer cell panel viability, ATPlite luminescence, 48 h; series mostly up to 57.5 µM
How it was run: as §2

Tov-21-G = experiment: as above; settings: Gynecologic cancer cell panel viability, ATPlite luminescence, 48 h; series mostly up to 57.5 µM
How it was run: as §2

Es-2 = experiment: as above; settings: Gynecologic cancer cell panel viability, ATPlite luminescence, 48 h; series mostly up to 57.5 µM
How it was run: as §2

Hek293T = experiment: as above; settings: Gynecologic cancer cell panel viability, ATPlite luminescence, 48 h, control line for the selectivity index; series mostly up to 57.5 µM
How it was run: as §2

PA-1 = experiment: as above; settings: Gynecologic cancer cell panel viability, ATPlite luminescence, 48 h; series mostly up to 57.5 µM
How it was run: as §2

Tov112D = experiment: as above; settings: Gynecologic cancer cell panel viability, ATPlite luminescence, 48 h; series mostly up to 57.5 µM
How it was run: as §2

[5] = Primary qHTS to identify inhibitors of SARS-CoV-2 cell entry (AID 1645846; calls by dose curve; note: nearly all actives have a fitted effect of over 45% in size); settings: activity change, negative = inhibition: at 57.1 µM (top of the series) unless noted
How it was run: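 HEK293 cells stably expressing human ACE2, pre-treated 1 h with compound, then infected with MLV particles pseudotyped with Wuhan-Hu-1 spike (C-terminal 19-aa truncation). Luciferase luminescence after 48 h at 37 °C, normalised to spike PP and bald PP.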

C[C@@H]1Cc2c(Cl)cc(C(=O)N[C@@H](Cc3ccccc3)C(=O)O)c(O)c2C(=O)O1
active: Potency [2] 6.36 µM
inactive: Potency [1] | Potency [3] | Potency [4] | outcome (HaCat) | max response (NIH3T3) -8.41% | Potency (C33A) | Potency (CAOV3) | Potency (CASKI) | Potency (SKOV3) | Potency (Tov-21-G)

COC[C@]12CN(C)C3C4[C@H](OC)[C@H]1C3(C(OC)C[C@H]2O)[C@H]1C[C@@]2(O)[C@H](OC(=O)c3ccccc3)[C@@H]1[C@]4(O)[C@@H](O)[C@@H]2OC (stereo not given in full)
inactive: Potency [2] | Potency [3] | Potency [4] | max response (HaCat) -14.8% | Potency (CAOV3)

C[C@H]1CN(Cc2ccc(CC(=O)N3CCC(Nc4cccc(F)c4)CC3)cc2)CCN1
inactive: Potency [1] | Potency [3] | Potency [4] | Potency (C33A) | Potency (CAOV3) | Potency (CASKI) | Potency (Es-2) | Potency (Hek293T) | Potency (PA-1) | Potency (SKOV3) | Potency (Tov-21-G) | Potency (Tov112D)
active: Potency (NIH3T3) 20.6 µM

CCCCCn1cc(C(=O)Cc2ccccc2OC)c2ccccc21
inactive: Potency [1] | Potency [3] | Potency [4] | max response (HaCat) -10.3% | max response (NIH3T3) -7.87% | Potency (C33A) | Potency (CASKI) | Potency (Es-2) | Potency (Hek293T) | Potency (PA-1) | Potency (SKOV3) | Potency (Tov-21-G) | Potency (Tov112D)

CCC1(O)CCC2C3CCC4=CC(=O)CCC4C3CCC21CC (stereo not given)
inactive: Potency [1] | Potency [4] | outcome (HaCat) | max response (NIH3T3) 1.71% | Potency (C33A) | Potency (CAOV3) | Potency (CASKI) | Potency (Es-2) | Potency (Hek293T) | Potency (PA-1) | Potency (SKOV3) | Potency (Tov-21-G) | Potency (Tov112D)

N#Cc1ccccc1-c1cc(-c2ccccn2)cn(-c2ccccc2)c1=O
inactive: Potency [2] | Potency [3] | Potency [4] | max response (HaCat) 1.04% | max response (NIH3T3) -0.815% | Potency (C33A) | Potency (CAOV3) | Potency (CASKI) | Potency (Es-2) | Potency (Hek293T) | Potency (PA-1) | Potency (SKOV3) | Potency (Tov-21-G) | Potency (Tov112D)

C=C1[C@@H](O)[C@]2(O)OC[C@]34C2[C@]2(C)C(C[C@H]3OC(=O)[C@H](O)[C@@]14O)C(C)=CC(=O)[C@H]2O (stereo not given in full)
active: Potency [2] 3.17 µM
inactive: Potency [1] | Potency [3] | Potency [4] | max response (HaCat) 3.98% | max response (NIH3T3) -5.4% | Potency (CASKI) | Potency (Es-2) | Potency (SKOV3) | Potency (Tov-21-G)

NNC(=O)c1nn(Cc2ccc(Cl)cc2Cl)c2ccccc12
inactive: Potency [1] | Potency [3] | Potency [4] | max response (HaCat) 3.64% | max response (NIH3T3) -5.07% | Potency (C33A) | Potency (CASKI) | Potency (Es-2) | Potency (Hek293T) | Potency (Tov112D)

C/C=C(\C)C(=O)O[C@@H]1[C@@H](C)[C@]2(O)C3C=C(C)C(=O)[C@@]3(O)CC(CO)=C[C@H]2C2C(C)(C)[C@@]21OC(=O)C(C)CC (stereo not given in full)
inactive: Potency [3] | outcome (HaCat) | outcome (NIH3T3) | Potency (C33A) | Potency (CAOV3) | Potency (CASKI) | Potency (Hek293T) | Potency (SKOV3) | Potency (Tov-21-G) | Potency (Tov112D)

CCCCCn1cc(C(=O)C2C(C)(C)C2(C)C)c2ccccc21
inactive: Potency [2] | Potency [3] | Potency [4] | outcome (HaCat) | max response (NIH3T3) -0.489% | Potency (C33A) | Potency (CAOV3) | Potency (CASKI) | Potency (Es-2) | Potency (Hek293T) | Potency (PA-1) | Potency (Tov-21-G) | Potency (Tov112D)

C/C(=C\c1csc(C)n1)[C@@H]1C[C@@H]2O[C@@H]2CCC[C@H](C)[C@H](O)[C@@H](C)C(=O)C(C)(C)[C@@H](O)CC(=O)O1
inactive: Potency [1] | Potency [3] | Potency [4]
-70%: activity change, negative = inhibition [5]
active: Potency [2] 0.0263 µM

CCOC(=O)c1ccnc2cc(C(OCCN3CCCCC3)c3ccccc3Cl)sc12 (stereo not given)
active: Potency [2] 20.5 µM
inactive: Potency [1] | Potency [3] | Potency [4] | outcome (HaCat) | Potency (CAOV3)

Cc1sc2c(c1C)C(c1ccc(Cl)cc1)=N[C@@H](CC(=O)Nc1ccc(O)cc1)c1nnc(C)n1-2
inactive: activity change, negative = thiol reactive [3] 36.2% [at 11.5 µM] | outcome (HaCat) | activity change, negative = cytotoxicity (C33A) -1.06% [at 11.6 µM] | activity change, negative = cytotoxicity (Hek293T) -11.9% [at 11.6 µM] | activity change, negative = cytotoxicity (Tov112D) -20.5% [at 11.6 µM]
active: Potency [2] 0.069 µM | Potency (SKOV3) 0.562 µM

From PubChem BioAssay (NCATS)
